Measurements as given in PubChem BioAssay.
Activity calls are given as the source filed them. Unless noted, the rule behind the calls is not given here.

Key:
[1] = tested on: Wnt5a (protein binding on small-molecule microarray); assay: Wnt5a binders on small-molecule microarray, primary screen, biophysical, 635/667 nm fluorescence (AID 1142); conditions: 635 nm fluorescence, higher = more signal;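 note: fluorescence read at 667 nm with signal to noise per printed feature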
[2] = cell viability in Huh7 cells, primary screen, cytotoxicity control for HCV replication inhibitor project, CellTiter-Glo luminescence, basal, 48 h (AID 1143); conditions: Huh7 HCV replicon, higher = more signal, called active from +8 up or from −8 down;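 note: Huh7 hepatoma cells carrying a hepatitis C replication reporter with no stimulus; test concentration not given here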
[3] = P. aeruginosa biofilm formation inhibitors, primary screen, PAO1 strain, BacTiter-Glo luminescence, LB-PBS (AID 1144); conditions: 12 h, higher = more signal
[4] = CREB reporter modulators without forskolin, primary screen, cell-based, PC12, CRE-LacZ reporter, unstimulated (AID 1145); conditions: no forskolin, luminescence, 4.5 h, higher = more signal, called active from +8 up or from −8 down
[5] = CREB reporter modulators under forskolin, primary screen, cell-based, PC12, CRE-LacZ reporter, forskolin-stimulated (AID 1146); conditions: luminescence, 4.5 h, higher = more signal, called active from +8 up or from −8 down;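 note: PC12 cells with 6xCRE LacZ reporter stimulated by forskolin 10 µM; beta-galactosidase reporter signal reflecting CREB driven transcription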
[6] = molecular target: Streptavidin (Streptomyces avidinii) (UniProt P22629); assay: streptavidin binders on small-molecule microarray, primary screen, artefact control for SMM compound annotation, biophysical, 635/667 nm fluorescence (AID 1147); conditions: streptavidin binding, higher = more signal;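 note: signal reflects streptavidin binding to arrayed compounds as a control protein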
Streptavidin (Streptomyces avidinii), sequence (P22629 whole entry, looked up): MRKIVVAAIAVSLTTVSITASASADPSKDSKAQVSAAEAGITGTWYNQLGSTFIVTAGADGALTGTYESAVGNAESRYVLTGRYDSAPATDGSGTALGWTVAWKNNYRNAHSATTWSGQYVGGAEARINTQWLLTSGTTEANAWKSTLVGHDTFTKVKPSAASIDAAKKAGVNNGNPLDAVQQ

[7] = small-molecule binders of probe aInhba, primary screen, biochemical, small-molecule microarray, 635/667 nm fluorescence (AID 1148); conditions: higher = more signal;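 note: score merges 667nm spot fluorescence with signal-to-noise for antibody binding to printed compounds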
Torsin-1A (Homo sapiens) [8] = molecular target: Torsin-1A (Homo sapiens) (UniProt O14656); assay: torsin A binders from cell lysate, primary screen, small-molecule microarray, wild-type, 635/667 nm (AID 1149); conditions: COS7 hTOR1A-WT lysate, 635 nm fluorescence, higher = more signal
Torsin-1A (Homo sapiens), sequence (O14656 whole entry, looked up): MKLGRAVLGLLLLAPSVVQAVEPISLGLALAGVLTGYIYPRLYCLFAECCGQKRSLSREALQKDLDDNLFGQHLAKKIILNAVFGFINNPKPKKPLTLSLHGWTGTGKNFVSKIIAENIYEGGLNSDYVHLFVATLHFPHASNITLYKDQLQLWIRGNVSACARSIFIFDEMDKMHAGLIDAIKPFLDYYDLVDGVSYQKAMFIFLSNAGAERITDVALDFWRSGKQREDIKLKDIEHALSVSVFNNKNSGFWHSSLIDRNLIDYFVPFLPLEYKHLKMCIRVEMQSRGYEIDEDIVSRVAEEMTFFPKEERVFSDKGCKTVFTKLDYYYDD

Torsin-1A (Homo sapiens) [9] = molecular target: Torsin-1A (Homo sapiens) (UniProt O14656); assay: small-molecule binders of mutant TOR1A in lysate, primary screen, cell lysate, small-molecule microarray, COS7 lysate, 635/667 nm fluorescence (AID 1150); conditions: COS7 hTOR1A mutant lysate, 635 nm fluorescence, higher = more signal;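 note: score pools 667 nm emission and signal to noise measuring lysate protein binding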
[10] = tested on: Sonic hedgehog protein (Shh); assay: small-molecule binders of Shh protein, primary screen, biochemical, small-molecule microarray, 635/667 nm fluorescence (AID 1151); conditions: small-molecule microarray binding, 635 nm fluorescence; higher = more signal;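 note: Shh protein binding to compounds spotted on small-molecule microarray slides; score combines spot fluorescence intensity with signal-to-noise across triplicate slides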
[11] = E. coli DRC41 culture turbidity changes, primary screen, E. coli filamentation inducer project, strain DRC41, OD650, 48 h (AID 1152);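 note: E. coli MC1000 strain DRC41 lacking acrAB efflux pump and sulA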; conditions: E. coli DRC41 (acrAB sulA), higher = more signal, called active from +8 up or from −8 down
[12] = small-molecule binders of probe aLefty1, primary screen, biochemical, small-molecule microarray, 635/667 nm fluorescence (AID 1153); conditions: higher = more signal;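 note: score merges spot fluorescence with signal-to-noise ratio from the scanned slide images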
[13] = PSAC antagonists in infected red cells, primary screen, cell-based, P. falciparum Indochina, OD700, 1 h (AID 1154); conditions: P. falciparum Indochina infected RBC osmotic lysis, higher = more signal, called active from +8 up or from −8 down
[14] = PSAC antagonists in infected red cells, primary screen, cell-based, P. falciparum Indochina, OD700, 2 h (AID 1155);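 note: lysis reports solute entry through the parasite surface anion channel PSAC; channel blockers reduce lysis of infected cells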; conditions: P. falciparum Indochina infected erythrocytes, osmotic lysis OD700; higher = more signal, called active from +8 up or from −8 down
[15] = osmotic lysis modulators in infected erythrocytes, primary screen, PSAC antagonist project, cell-based, P. falciparum Indochina, OD700, 3 h (AID 1156); conditions: higher = more signal, called active from +8 up or from −8 down
[16] = PSAC antagonists in infected red cells, primary screen, cell-based, P. falciparum Indochina, OD700, 18 h (AID 1157); conditions: P. falciparum Indochina infected erythrocytes, osmotic lysis OD700, 18 h; higher = more signal, called active from +8 up or from −8 down
[17] = modulators of S6 phosphorylation in cells, primary screen, cell-based, A549, cytoblot, luminescence, serum-stimulated (AID 1158); conditions: A549 phospho-S6 cytoblot, 5 h, higher = more signal;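 note: serum-stimulated A549 lung adenocarcinoma cells; signal is phosphorylated S6 detected by cytoblot immunostaining with HRP secondary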
[18] = molecular target: NADPH oxidase 2 (Homo sapiens) (UniProt P04839); assay: NOX2-dependent H2O2 signal modulators, primary screen, NOX inhibitor project, cell-based, HEK293-NOX2, PMA-stimulated, Amplex Red fluorescence (AID 1159); conditions: 45 min, higher = more signal, called active from +8 up or from −8 down; note: test concentration not given here
NADPH oxidase 2 (Homo sapiens), sequence (P04839 whole entry, looked up): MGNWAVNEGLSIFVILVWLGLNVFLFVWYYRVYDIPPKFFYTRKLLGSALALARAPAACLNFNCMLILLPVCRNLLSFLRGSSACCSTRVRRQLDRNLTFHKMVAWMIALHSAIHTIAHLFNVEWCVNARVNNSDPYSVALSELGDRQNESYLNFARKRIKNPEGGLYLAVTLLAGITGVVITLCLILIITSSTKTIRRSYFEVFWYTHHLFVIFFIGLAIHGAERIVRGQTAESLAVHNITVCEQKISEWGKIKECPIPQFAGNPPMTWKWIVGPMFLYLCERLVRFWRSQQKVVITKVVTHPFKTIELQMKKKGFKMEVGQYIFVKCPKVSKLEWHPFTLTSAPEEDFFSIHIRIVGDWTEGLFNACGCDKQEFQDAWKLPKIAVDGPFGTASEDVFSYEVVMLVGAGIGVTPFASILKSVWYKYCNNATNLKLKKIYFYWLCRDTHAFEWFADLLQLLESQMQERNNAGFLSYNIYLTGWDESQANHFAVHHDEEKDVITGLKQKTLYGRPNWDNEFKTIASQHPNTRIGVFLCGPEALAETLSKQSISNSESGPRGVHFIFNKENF

[19] = molecular target: NADPH oxidase 4 (Homo sapiens) (UniProt Q9NPH5); assay: NOX4-dependent H2O2 signal modulators, primary screen, NOX inhibitor project, cell-based, HEK293-NOX4, tetracycline-induced, Amplex Red fluorescence (AID 1160); conditions: 45 min, higher = more signal, called active from +8 up or from −8 down
NADPH oxidase 4 (Homo sapiens), sequence (Q9NPH5 whole entry, looked up): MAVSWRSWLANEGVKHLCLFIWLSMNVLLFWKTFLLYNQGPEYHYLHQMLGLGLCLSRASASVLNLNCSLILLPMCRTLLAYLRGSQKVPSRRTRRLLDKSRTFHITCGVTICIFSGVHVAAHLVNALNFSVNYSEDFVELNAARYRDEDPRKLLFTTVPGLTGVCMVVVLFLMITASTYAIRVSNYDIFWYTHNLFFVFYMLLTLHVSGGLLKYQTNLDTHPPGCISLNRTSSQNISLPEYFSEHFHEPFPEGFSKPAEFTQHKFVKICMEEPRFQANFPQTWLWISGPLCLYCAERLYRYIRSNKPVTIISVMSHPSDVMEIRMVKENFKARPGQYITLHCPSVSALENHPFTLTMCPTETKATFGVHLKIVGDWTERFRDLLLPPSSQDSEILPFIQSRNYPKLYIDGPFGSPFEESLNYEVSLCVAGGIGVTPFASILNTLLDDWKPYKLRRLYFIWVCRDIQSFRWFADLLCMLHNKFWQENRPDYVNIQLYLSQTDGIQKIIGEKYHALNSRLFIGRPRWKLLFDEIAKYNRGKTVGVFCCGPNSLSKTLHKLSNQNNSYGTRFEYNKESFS

[20] = molecular target: NADPH oxidase 5 (Homo sapiens) (UniProt Q96PH1); assay: NOX5-dependent H2O2 signal modulators, primary screen, NOX inhibitor project, cell-based, HEK293-NOX5, Amplex Red fluorescence (AID 1161); conditions: HEK293-NOX5, ionomycin, 45 min, higher = more signal
NADPH oxidase 5 (Homo sapiens), sequence (Q96PH1 whole entry, looked up): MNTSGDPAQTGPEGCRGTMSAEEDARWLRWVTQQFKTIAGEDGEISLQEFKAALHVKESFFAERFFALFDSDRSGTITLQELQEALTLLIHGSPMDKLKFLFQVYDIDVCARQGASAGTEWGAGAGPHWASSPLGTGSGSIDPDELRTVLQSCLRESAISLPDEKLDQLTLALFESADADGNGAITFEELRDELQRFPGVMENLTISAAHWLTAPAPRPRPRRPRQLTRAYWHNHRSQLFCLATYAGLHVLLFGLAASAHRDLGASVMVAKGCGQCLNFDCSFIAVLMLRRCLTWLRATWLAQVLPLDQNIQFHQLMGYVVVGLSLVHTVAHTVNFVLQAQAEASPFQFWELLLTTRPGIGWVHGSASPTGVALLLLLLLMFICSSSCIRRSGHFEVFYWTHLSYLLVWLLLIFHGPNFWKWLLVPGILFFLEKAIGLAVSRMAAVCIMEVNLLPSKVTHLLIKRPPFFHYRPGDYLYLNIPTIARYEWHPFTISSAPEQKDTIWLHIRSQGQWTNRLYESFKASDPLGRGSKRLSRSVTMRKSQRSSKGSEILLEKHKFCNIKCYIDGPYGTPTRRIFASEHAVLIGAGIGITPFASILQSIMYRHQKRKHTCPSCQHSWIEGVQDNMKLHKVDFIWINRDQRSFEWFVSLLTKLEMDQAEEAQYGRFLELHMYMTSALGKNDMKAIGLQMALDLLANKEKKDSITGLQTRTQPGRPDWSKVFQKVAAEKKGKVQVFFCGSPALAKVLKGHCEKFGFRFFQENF

Row | Structure (SMILES) | composite z-score [1] | z-score [2] | z-score [3] | z-score [4] | z-score [5] | composite z-score [6] | composite z-score [7] | composite z-score (Torsin-1A (Homo sapiens) [8]) | composite z-score (Torsin-1A (Homo sapiens) [9]) | composite z-score [10] | z-score [11] | composite z-score [12] | z-score [13] | z-score [14] | z-score [15] | z-score [16] | z-score [17] | z-score [18] | z-score [19] | z-score [20]
1 | COCOc1ccc(Br)cc1C(=O)[C@@H]1O[C@H]1c1cccc(OC)c1 | -0.202 | -1.97 (inactive) | 0.64 (inactive) | 1.2 (inactive) | -0.37 (inactive) | 0.015 | -0.149 | 0.736 | 0.437 | 0.349 | 0.467 (inactive) | -0.0662 | 5.75 (inactive) | 1.12 (inactive) | -0.23 (inactive) | 0.248 (inactive) | -0.291 | 1 (inactive) | -0.575 (inactive) | -1.92
2 | C[C@H]1CC[C@H]2C(=O)OC(CO)CN2[C@@H]1c1ccc(Br)cc1 (stereo not given in full) | 0.0096 | 0.131 (inactive) | -1.21 (inactive) | -0.527 (inactive) | -1.43 (inactive) | -0.281 | -0.253 | 0.21 | 0.002 | 0.661 | -0.565 (inactive) | -0.0918 | 0.382 (inactive) | 0.675 (inactive) | 0.647 (inactive) | 0.223 (inactive) | -0.42 | 0.923 (inactive) | -1.15 (inactive) | 0.324
3 | CC(CCN1CCCCc2nc(C)c(C)cc21)=NOC[C@@H](O)COCc1ccco1 | 0.59 | 0.159 (inactive) | 0.676 (inactive) | 0.662 (inactive) | 0.758 (inactive) | -0.555 | -0.15 | 3.74 | 3.23 | 2.31 | 0.721 (inactive) | -0.0559 | 1.56 (inactive) | 0.279 (inactive) | 0.876 (inactive) | 0.343 (inactive) | 0.327 | -1.07 (inactive) | -0.199 (inactive) | -0.153
4 | CCOC(=O)NN=C1C[C@@H](O)[C@@H](O)[C@@H]2[C@@H]3C(=O)N(Cc4ccccc4)C(=O)[C@@H]3CC[C@H]12 | -0.0307 | -0.239 (inactive) | -0.704 (inactive) | -0.837 (inactive) | -0.175 (inactive) | 1.09 | -0.214 | 0.0722 | 1.36 | -0.171 | -0.356 (inactive) | -0.332 | 1.39 (inactive) | -0.673 (inactive) | -0.0654 (inactive) | -1.36 (inactive) | 0.577 | 1.15 (inactive) | 0.547 (inactive) | 0.0313
5 | CON=CC[C@@H]1C=C[C@H](OC(C)=O)[C@@H](COC(C)=O)O1 | 0.474 | 0.544 (inactive) | 0.667 (inactive) | -0.403 (inactive) | 0.46 (inactive) | -0.0091 | 0.102 | 0.611 | 0.592 | 0.783 | -2.1 (inactive) | 0.171 | 0.0262 (inactive) | 0.0956 (inactive) | -0.833 (inactive) | 0.245 (inactive) | -0.841 | 0.0851 (inactive) | -0.0561 (inactive) | -0.107
6 | CON=C1[C@H]2CCn3c(=O)n(-c4ccccc4)c(=O)n3[C@H]2[C@H](O)[C@@H]2O[C@H]12 | 0.0275 | 0.653 (inactive) | -0.633 (inactive) | 1.55 (inactive) | 0.236 (inactive) | 0.0011 | -0.268 | 0.144 | 0.606 | 0.435 | -1.04 (inactive) | -0.108 | -0.713 (inactive) | -1.53 (inactive) | -0.801 (inactive) | -1.77 (inactive) | 1.56 | 0.0197 (inactive) | 0.3 (inactive) | 1.26
7 | CC(C)=CCCC(C)=CCON=C1C[C@@H](O)[C@@H](O)[C@@H]2[C@@H]3C(=O)N(C4CCCCC4)C(=O)[C@@H]3CC[C@@H]12 | 0.24 | -0.592 (inactive) | 0.233 (inactive) | 0.517 (inactive) | 0.13 (inactive) | -0.0037 | -0.0719 | 0.184 | 0.288 | 1.08 | -0.734 (inactive) | -0.147 | 2.18 (inactive) | 0.677 (inactive) | -0.25 (inactive) | 0.525 (inactive) | -0.367 | 0.606 (inactive) | 0.435 (inactive) | -0.18
8 | CO[C@H]1COC(=O)CC=C[C@H](C)[C@@H](OC)COC(=O)[C@H](C)COC(=O)CC=C[C@@H]1C | -0.144 | -0.0417 (inactive) | -0.165 (inactive) | -0.93 (inactive) | -0.724 (inactive) | -0.127 | -0.208 | 1.1 | 1.01 | 1.93 | 0.79 (inactive) | -0.146 | -0.0428 (inactive) | 0.202 (inactive) | 0.523 (inactive) | 0.13 (inactive) | 0.333 | -0.165 (inactive) | 0.297 (inactive) | -0.12
9 | COc1ccc(C#C[C@@H]2C=C[C@H](OC(C)=O)[C@@H](COC(C)=O)O2)cc1 | 0.392 | -3.46 (inactive) | 0.132 (inactive) | 0.291 (inactive) | 1.08 (inactive) | 0.271 | 0.0442 | 0.244 | 0.267 | 0.882 | 0.381 (inactive) | -0.193 | 1.96 (inactive) | 0.141 (inactive) | -0.544 (inactive) | -0.0979 (inactive) | -0.394 | 1.38 (inactive) | 0.59 (inactive) | 0.89
